Source: PubChem
Rows were chosen to be rich in hits. Some 2.6% of all compounds tested hit in one or more screens of this group.
eIF4H FP inh: human eIF4H binding inhibitors, primary screen, translation initiation inhibitor project, biochemical, uHTS, fluorescence polarization; AID 2012, 2009; inhibition, % at 35 µM; 0.94% of 290,000 active; eIF4H fluorescence polarization binding assay;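 also: calls also rest on retests at 20 µM and on dose response follow-up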
APOBEC3G inh: APOBEC3G DNA deaminase inhibitors, primary screen, biochemical, fluorescence, single-stranded DNA substrate, uHTS; inhibition, % at 20 µM; DNA dC->dU-editing enzyme APOBEC-3G (Homo sapiens), Q9HC16; 0.28% of 330,000 active; AID 493012, 2011; recombinant A3G, ssDNA deamination FAM/TAMRA fluorescence;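 active = inhibition of at least 40% at 20 µM, with no more than 30% in the related APOBEC3A deaminase screen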
PABP FP inh: PABP poly(A) RNA binding inhibitors, primary screen, biochemical, fluorescence polarization, uHTS | Polyadenylate-binding protein 1 (Homo sapiens), P11940 | AID 2014, 2009 | calls only at 35 µM | 1% of 290,000 active;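 also: calls also rest on retests at 20 µM and on dose response follow-up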
Target sequence (P11940 whole entry, looked up): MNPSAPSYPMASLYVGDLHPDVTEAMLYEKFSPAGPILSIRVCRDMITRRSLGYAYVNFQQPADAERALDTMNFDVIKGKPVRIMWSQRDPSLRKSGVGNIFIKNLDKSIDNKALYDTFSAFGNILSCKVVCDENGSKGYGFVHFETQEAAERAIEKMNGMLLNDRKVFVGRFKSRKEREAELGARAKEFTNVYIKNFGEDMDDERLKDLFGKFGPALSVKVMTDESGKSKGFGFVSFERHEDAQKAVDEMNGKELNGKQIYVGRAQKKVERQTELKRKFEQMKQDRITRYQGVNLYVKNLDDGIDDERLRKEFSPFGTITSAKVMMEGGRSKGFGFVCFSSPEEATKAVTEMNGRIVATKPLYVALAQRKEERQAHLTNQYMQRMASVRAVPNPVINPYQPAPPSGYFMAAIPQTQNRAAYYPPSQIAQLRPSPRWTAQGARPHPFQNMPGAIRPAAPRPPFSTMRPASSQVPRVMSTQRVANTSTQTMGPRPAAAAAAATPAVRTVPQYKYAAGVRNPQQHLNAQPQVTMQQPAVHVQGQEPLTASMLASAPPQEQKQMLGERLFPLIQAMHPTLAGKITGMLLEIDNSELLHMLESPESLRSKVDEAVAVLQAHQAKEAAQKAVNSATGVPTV
MLLE-PAM2 inh: inhibitors of PABP1 MLLE–PAM2 peptide binding, primary screen, biochemical, fluorescence polarization, FITC-PAM2, GST-MLLE | inhibition, % at 20 µM | 0.36% of 360,000 active; in the data active = inhibition above about 35%, passing the limit was not always enough
A3A deaminase: APOBEC3A ssDNA deaminase inhibitors, primary screen, selectivity assay for APOBEC3G inhibitor project, biochemical, FAM/TAMRA oligo cleavage fluorescence | recombinant A3A, FAM/TAMRA ssDNA deamination fluorescence | inhibition, % at 20 µM | 0.41% of 330,000 active;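 active = at least 40% inhibition at 20 µM here, with at most 30% in a related deaminase screen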
PHOSPHO1 inh: PubChem AID 1565. Phosphoethanolamine/phosphocholine phosphatase (Homo sapiens), Q8TCT1. recombinant PHOSPHO1, absorbance phosphatase assay. inhibition, % at 13.3 µM. 1.1% of 290,000 active; in the data active = inhibition above about 60%
Of the large screens only hits and unclear results are named; the others gave an inactive call. Unless noted, no rule for the calls is given here.

CCNC(=O)NC(=O)C(C)Sc1ncc(C(F)(F)F)cc1Cl (stereo unspecified)	PABP FP inh inconclusive
CC(/C=N/n1cnnc1)=C\c1ccco1	PABP FP inh active
Cc1csc(SCC(=O)c2ccc(S(=O)(=O)N3CCOCC3)cc2)n1	PHOSPHO1 inh 78
O=C1CC(SC(=Nc2ccccc2)Nc2ccccc2)C(=O)N1c1cccc(Cl)c1 (stereo unspecified)	none
CCc1nnc(NC(=O)c2sc3nc4cc(C)ccc4cc3c2N)s1	PHOSPHO1 inh 99
O=C(O)C1C=Cc2ccccc2N1C(=O)c1ccccc1 (stereo unspecified) (tested in a mixture with another compound)	none (no result: eIF4H FP inh, APOBEC3G inh, PABP FP inh, A3A deaminase, PHOSPHO1 inh)
O=C(O)CSc1nnc(COc2ccc(Br)cc2)n1-c1ccccc1	none
COc1ccc(C(=O)N2CCN(C(C)=O)CC2)cc1S(=O)(=O)N1CCOCC1	none
COc1ccc(-c2[nH]ncc2CN(C)CCc2c(C)n[nH]c2C)c(F)c1	PHOSPHO1 inh 67
O=Cc1ccccc1OCCOc1ccc([N+](=O)[O-])cc1	none
CC(=O)c1cc(CN2C(=O)c3ccccc3C2=O)cs1	none
Clc1ccc(CN2CC[C@H]3C=CCc4cccc(c43)C2)cc1	none (no result: eIF4H FP inh, PABP FP inh, PHOSPHO1 inh)
Cc1ccc(S(=O)(=O)N(C)C)cc1NC(=O)CSc1nnc(C2CC2)n1C1CC1	none (no result: eIF4H FP inh, PABP FP inh, PHOSPHO1 inh)
O=C(/C=C\c1ccc(-c2cccc([N+](=O)[O-])c2)o1)N1CCOCC1	none
CCCC(=O)NC(=S)Nc1cccc(Cl)c1N1CCCC1	MLLE-PAM2 inh 45
Nc1c(C(=O)NC2CC2)sc2nc3c(c(-c4ccco4)c12)CC/C3=C/c1ccco1	PHOSPHO1 inh 81.0 (no result: APOBEC3G inh, A3A deaminase)
O=c1c2ccccc2nc2n1C(CBr)CS2 (stereo unspecified)	none
Cc1nn(C)c(NC(=O)c2ccc(Cl)cc2Cl)c1Br	none (no result: PHOSPHO1 inh)
O=S(=O)(NC(=S)NC1CCCCC1)c1cccs1	MLLE-PAM2 inh 52
CCOc1ccc2nc(NC(=O)CSCC(=O)Nc3cc(C)on3)sc2c1	none (no result: eIF4H FP inh, PABP FP inh, PHOSPHO1 inh)
O=C(CCCn1c(=S)[nH]c2cc3c(cc2c1=O)OCO3)N1CCc2ccccc2C1	none
OCCCNc1ncnc2c1ncn2[C@H]1CN(Cc2cccs2)C[C@@H](CO)O1	none (no result: eIF4H FP inh, APOBEC3G inh, PABP FP inh, A3A deaminase, PHOSPHO1 inh)
CC(=O)Nc1ccc(S(=O)(=O)NC(C)c2ccncc2)cc1 (stereo unspecified)	none (no result: eIF4H FP inh, PABP FP inh, PHOSPHO1 inh)
CCOC(=O)CC(=O)CSc1nc2c(cc1C#N)CCCCCC2	PHOSPHO1 inh 75.8
O=S(=O)(NC(=S)c1ccccc1)c1ccccc1	MLLE-PAM2 inh 46 (no result: eIF4H FP inh, PABP FP inh, PHOSPHO1 inh)
CC1=C(C(=O)N(C)C)CC(CC(=O)NCc2cccc3ccccc23)C(=O)N1CCC1=CCCCC1 (stereo unspecified)	none (no result: eIF4H FP inh, APOBEC3G inh, PABP FP inh, A3A deaminase, PHOSPHO1 inh)
Cc1cc2cc(CNC(=O)c3ccc(Br)o3)ccc2[nH]1	MLLE-PAM2 inh 57
O=C(OCc1c(F)cccc1Cl)c1cccc(S(=O)(=O)N2CCOCC2)c1	none (no result: eIF4H FP inh, PABP FP inh, PHOSPHO1 inh)
CSc1ccc(CN(C)C(=O)c2cc(S(=O)(=O)NCc3ccccc3)ccc2C)cc1	none (no result: eIF4H FP inh, PABP FP inh, PHOSPHO1 inh)
O=S(=O)(NCc1nc2ccccc2[nH]1)c1ccccc1	PHOSPHO1 inh 73
Cc1ccc(C2=NOC(C)(c3nnc(-c4ccc(Cl)cc4)o3)C2)cc1 (stereo unspecified)	none
Cc1ccc(C)c(-n2c(-c3ccncc3)n[nH]c2=S)c1	none
CCc1ccc(OCc2n[nH]c(=S)n2Cc2ccccc2)cc1	PHOSPHO1 inh 89.7
O=C(O/N=C1\C(=O)N(c2ccccc2)c2ccccc21)C1CC1	eIF4H FP inh active
Cc1cn(C2CCC(CO)O2)c(=O)[nH]c1=O (stereo unspecified)	none
Cc1ccccc1NC(=O)c1nc2nccc(C)n2n1	eIF4H FP inh active
N#C/C(=C\c1ccc(-c2ccc(C(=O)O)cc2)o1)C(=O)Nc1ccc(F)cc1	eIF4H FP inh 87, PABP FP inh active (no result: APOBEC3G inh, A3A deaminase)
Cc1ccc2[nH]c3c(c2c1)CN(C(=O)CN1CCSCC1)CC3	eIF4H FP inh 52.6, PABP FP inh active (no result: APOBEC3G inh, MLLE-PAM2 inh, A3A deaminase)
O=C(CSc1nnc2c3ccccc3c3ccccc3c2n1)Nc1ccccc1F	eIF4H FP inh 85, PHOSPHO1 inh 94
O=C(c1ccc2c(c1)OCO2)C1CCCN(C(=O)c2cnn(Cc3ccccc3)c2)C1 (stereo unspecified)	none
Fc1ccc(NC(=S)N2CCCC(c3ccccc3)=N2)cc1	eIF4H FP inh 54, PABP FP inh active
O=C1/C(=C\c2ccc(O)cc2)SC(=S)N1/N=C/c1ccc(O)cc1	eIF4H FP inh 83, PABP FP inh active
O=C(COc1ccccc1)Nn1cnc2ccccc21	PHOSPHO1 inh 97
CC(=O)c1ccc(NC(=O)C2CCCNC2=O)cc1 (stereo unspecified)	MLLE-PAM2 inh 40
Cc1cccc(/C=N/NC(=O)C(C)Nc2cccc3ccccc23)n1 (stereo unspecified)	PHOSPHO1 inh 80.3
O=C(COC(=O)c1ccc2c(c1)OCO2)Nc1nc(-c2ccccc2)cs1	PABP FP inh active
CCSc1cc(C2C(C(=O)OC)=C(C)NC3=C2C(=O)CCC3)c(C)o1 (stereo unspecified)	PHOSPHO1 inh 102
O=C1c2ccccc2S(=O)(=O)N1CC(O)Cn1ccc2ccccc21 (stereo unspecified)	eIF4H FP inh 88, PABP FP inh active
COC(=O)c1cc(S(=O)(=O)NC2CCC(C)CC2)cn1C (stereo unspecified)	PHOSPHO1 inh 64 (no result: eIF4H FP inh, PABP FP inh)
O=C(Cc1ccc2ccccc2c1)Nc1ccccc1Br	none
CN(c1ccc(O)cc1)c1nc(-c2cccs2)cs1	none
CC(C)OC(=O)c1sc2nc(-c3ccccc3)ccc2c1N	none
CCOC(=O)c1c(-c2ccccc2)csc1NC(=O)CSc1nncs1	PABP FP inh active
O=C1N2CCSC2=NC1(Nc1ccccn1)C(F)(F)F (stereo unspecified)	none
c1ccc2c(-c3ccc4nncn4c3)cncc2c1	none (no result: eIF4H FP inh, APOBEC3G inh, PABP FP inh, A3A deaminase, PHOSPHO1 inh)
O=c1[nH]c(CN2CCc3ccccc3C2)nc2ccccc12	MLLE-PAM2 inh 41
CC[n+]1c(/C=C/Nc2ccccc2)oc2ccc(OC)cc21	eIF4H FP inh inconclusive, PABP FP inh inconclusive
CC1CN(C(=O)COC(=O)Cc2c(F)cccc2Cl)CC(C)O1 (stereo unspecified)	none (no result: eIF4H FP inh, PABP FP inh, PHOSPHO1 inh)
Cc1cc(C(=O)Nc2ccccc2Cc2ccccc2)no1	PHOSPHO1 inh 66
